We go through four targets from the supplement of paper PMC10849652.

The full data set covers some 7,900 targets. This sample favours those with a hit. About 0.6% of all pairs of compound and target were hits. Values without a mark were called inactive.

What all share (assay): log2 fold change, soluble protein after heating vs DMSO (PISA); higher = thermal stabilisation; K562 cells, 10 uM, 30 min; active = over 0.2 and 3.5 SD of the protein, either way, in both replicates (recomputed)
Compound in one assay: CN1CCN(CCOc2cc(OC3CCOCC3)c3c(Nc4c(Cl)ccc5c4OCO5)ncnc3c2)CC1 [saracatinib]
The procedure, abridged:
(§1)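 Soluble protein was quantified by TMTpro 16plex LC-MS/MS after channel sums were equalised. It was obtained as the supernatant after 21,000xg for 90 min from pooled aliquots of K562 cells (2×10^6 cells/mL, 10 μM compound, 30 min) heated for 3 min across 48°C-58°C and extracted in PBS with 0.5% NP-40 at 4°C. Thermal stability values are relative to control samples and come from duplicates. They are given as log2 fold changes.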

Compound in the next assay: CN1CCN(c2nc(C3=C(c4c[nH]c5ccccc45)C(=O)NC3=O)c3ccccc3n2)CC1 [sotrastaurin]
Put shortly:
as §1

Compound in the next assay: CN1CC[C@H](c2c(O)cc(O)c3c(=O)cc(-c4ccccc4Cl)oc23)[C@H](O)C1 [alvocidib]
The procedure, abridged: as §1

Compound in another assay: CN1CCc2c(c3ccccc3n2Cc2ccc(C(=O)NO)cc2)C1 [Tubastatin A]
Put shortly: as §1

Compound in assay [1]: CNC(=O)C1=CC=CC=C1NC2=NC(=NC=C2Cl)NC3=C(C=C(C=C3)N4CCOCC4)OC
The procedure, abridged:
as §1

Compound in a further assay: CNC(=O)c1ccc(Nc2ncc(C(F)(F)F)c(NCc3nccnc3N(C)S(C)(=O)=O)n2)cc1 [defactinib]
Put shortly:
as §1

Compound in a further assay: CNCc1ccc(-c2[nH]c3cc(F)cc4c3c2CCNC4=O)cc1 [rucaparib]
Put shortly: as §1

Compound in assay [2]: CNc1nc(-c2ccc3c(N)n[nH]c3c2)cc(N2C[C@@H](C(=O)NC3CCCCC3)CC[C@H]2C)n1
The procedure, abridged:
as §1

Compound in a further assay: COC(=O)N[C@@H](C)CNc1nccc(-c2cn(C(C)C)nc2-c2cc(Cl)cc(NS(C)(=O)=O)c2F)n1 [encorafenib]
The procedure, abridged: as §1

Compound in assay [3]: COC(=O)[C@H](CCSC)NC(=O)C1=C(C=C(C=C1)NC[C@H](CS)N)C2=CC=CC=C2
Put shortly:
as §1

Compound in assay [4]: COC1=CC=C(C=C1)CN2C=CC3=C2C=C(C=C3)C(=O)NO
The procedure, abridged:
as §1

Compound in a further assay: CON(C)C(=O)N1N=C(c2cc(F)ccc2F)S[C@@]1(CCCN)c1ccccc1 [filanesib]
Put shortly:
as §1

Compound in a further assay: CO[C@H]1C[C@@H]2CC[C@@H](C)[C@@](O)(O2)C(=O)C(=O)N2CCCC[C@H]2C(=O)O[C@H]([C@H](C)C[C@@H]2CC[C@H](n3cnnn3)[C@H](OC)C2)CC(=O)[C@H](C)/C=C(\C)[C@@H](O)[C@@H](OC)C(=O)[C@H](C)C[C@H](C)/C=C/C=C/C=C/1C [zotarolimus]
Put shortly:
as §1

Compound in another assay: COc1cc(C(=O)O)ccc1NC(=O)[C@@H]1N[C@@H](CC(C)(C)C)[C@](C#N)(c2ccc(Cl)cc2F)[C@H]1c1cccc(Cl)c1F [idasanutlin]
Put shortly:
as §1

Compound in a further assay: COc1cc(Nc2ncc3c(n2)-c2ccc(Cl)cc2C(c2c(F)cccc2OC)=NC3)ccc1C(=O)O [alisertib]
The procedure, abridged:
as §1

Compound in assay [5]: COc1cc2nc(-c3cc(F)ccc3O)nc(N[C@@H]3CNC[C@H]3C(C)(C)O)c2cc1OC
Put shortly: as §1

Compound in another assay: COc1cc2ncnc(Nc3ccc(F)c(Cl)c3)c2cc1OCCCN1CCOCC1 [gefitinib]
The procedure, abridged:
as §1

Compound in assay [6]: COc1cccc2cc(-c3nc([C@H]4CC[C@H](C(=O)O)CC4)n4ncnc(N)c34)[nH]c12
Put shortly: as §1

Compound in another assay: CS(=O)(=O)CCNCc1ccc(-c2ccc3ncnc(Nc4ccc(OCc5cccc(F)c5)c(Cl)c4)c3c2)o1 [lapatinib]
The procedure, abridged: as §1

Compound in the next assay: CS(=O)(=O)N1CCN(Cc2cc3nc(-c4cccc5[nH]ncc45)nc(N4CCOCC4)c3s2)CC1 [pictilisib]
The procedure, abridged:
as §1

UniProt O43766, sequence (O43766 whole entry, looked up): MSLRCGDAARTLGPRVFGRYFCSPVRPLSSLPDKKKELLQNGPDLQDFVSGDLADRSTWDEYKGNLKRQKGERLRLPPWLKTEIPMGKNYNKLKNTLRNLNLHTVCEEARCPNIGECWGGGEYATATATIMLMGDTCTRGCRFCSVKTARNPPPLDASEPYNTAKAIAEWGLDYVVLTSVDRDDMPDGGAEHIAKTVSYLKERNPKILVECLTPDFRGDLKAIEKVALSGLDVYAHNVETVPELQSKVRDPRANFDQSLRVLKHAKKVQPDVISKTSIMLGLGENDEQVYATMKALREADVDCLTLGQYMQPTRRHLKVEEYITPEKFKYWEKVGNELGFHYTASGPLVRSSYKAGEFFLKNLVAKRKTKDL
UniProt Q9GZY8, sequence (Q9GZY8 whole entry, looked up): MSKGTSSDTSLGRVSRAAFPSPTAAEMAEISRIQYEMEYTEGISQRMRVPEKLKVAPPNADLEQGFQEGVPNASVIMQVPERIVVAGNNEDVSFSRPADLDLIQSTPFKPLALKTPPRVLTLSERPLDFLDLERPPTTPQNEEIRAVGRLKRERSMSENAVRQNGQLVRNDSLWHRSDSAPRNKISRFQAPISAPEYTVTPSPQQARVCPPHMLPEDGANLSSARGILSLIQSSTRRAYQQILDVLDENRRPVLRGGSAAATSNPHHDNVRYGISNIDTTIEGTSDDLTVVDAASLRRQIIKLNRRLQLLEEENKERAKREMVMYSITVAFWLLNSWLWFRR
UniProt Q14676, sequence (Q14676 whole entry, looked up): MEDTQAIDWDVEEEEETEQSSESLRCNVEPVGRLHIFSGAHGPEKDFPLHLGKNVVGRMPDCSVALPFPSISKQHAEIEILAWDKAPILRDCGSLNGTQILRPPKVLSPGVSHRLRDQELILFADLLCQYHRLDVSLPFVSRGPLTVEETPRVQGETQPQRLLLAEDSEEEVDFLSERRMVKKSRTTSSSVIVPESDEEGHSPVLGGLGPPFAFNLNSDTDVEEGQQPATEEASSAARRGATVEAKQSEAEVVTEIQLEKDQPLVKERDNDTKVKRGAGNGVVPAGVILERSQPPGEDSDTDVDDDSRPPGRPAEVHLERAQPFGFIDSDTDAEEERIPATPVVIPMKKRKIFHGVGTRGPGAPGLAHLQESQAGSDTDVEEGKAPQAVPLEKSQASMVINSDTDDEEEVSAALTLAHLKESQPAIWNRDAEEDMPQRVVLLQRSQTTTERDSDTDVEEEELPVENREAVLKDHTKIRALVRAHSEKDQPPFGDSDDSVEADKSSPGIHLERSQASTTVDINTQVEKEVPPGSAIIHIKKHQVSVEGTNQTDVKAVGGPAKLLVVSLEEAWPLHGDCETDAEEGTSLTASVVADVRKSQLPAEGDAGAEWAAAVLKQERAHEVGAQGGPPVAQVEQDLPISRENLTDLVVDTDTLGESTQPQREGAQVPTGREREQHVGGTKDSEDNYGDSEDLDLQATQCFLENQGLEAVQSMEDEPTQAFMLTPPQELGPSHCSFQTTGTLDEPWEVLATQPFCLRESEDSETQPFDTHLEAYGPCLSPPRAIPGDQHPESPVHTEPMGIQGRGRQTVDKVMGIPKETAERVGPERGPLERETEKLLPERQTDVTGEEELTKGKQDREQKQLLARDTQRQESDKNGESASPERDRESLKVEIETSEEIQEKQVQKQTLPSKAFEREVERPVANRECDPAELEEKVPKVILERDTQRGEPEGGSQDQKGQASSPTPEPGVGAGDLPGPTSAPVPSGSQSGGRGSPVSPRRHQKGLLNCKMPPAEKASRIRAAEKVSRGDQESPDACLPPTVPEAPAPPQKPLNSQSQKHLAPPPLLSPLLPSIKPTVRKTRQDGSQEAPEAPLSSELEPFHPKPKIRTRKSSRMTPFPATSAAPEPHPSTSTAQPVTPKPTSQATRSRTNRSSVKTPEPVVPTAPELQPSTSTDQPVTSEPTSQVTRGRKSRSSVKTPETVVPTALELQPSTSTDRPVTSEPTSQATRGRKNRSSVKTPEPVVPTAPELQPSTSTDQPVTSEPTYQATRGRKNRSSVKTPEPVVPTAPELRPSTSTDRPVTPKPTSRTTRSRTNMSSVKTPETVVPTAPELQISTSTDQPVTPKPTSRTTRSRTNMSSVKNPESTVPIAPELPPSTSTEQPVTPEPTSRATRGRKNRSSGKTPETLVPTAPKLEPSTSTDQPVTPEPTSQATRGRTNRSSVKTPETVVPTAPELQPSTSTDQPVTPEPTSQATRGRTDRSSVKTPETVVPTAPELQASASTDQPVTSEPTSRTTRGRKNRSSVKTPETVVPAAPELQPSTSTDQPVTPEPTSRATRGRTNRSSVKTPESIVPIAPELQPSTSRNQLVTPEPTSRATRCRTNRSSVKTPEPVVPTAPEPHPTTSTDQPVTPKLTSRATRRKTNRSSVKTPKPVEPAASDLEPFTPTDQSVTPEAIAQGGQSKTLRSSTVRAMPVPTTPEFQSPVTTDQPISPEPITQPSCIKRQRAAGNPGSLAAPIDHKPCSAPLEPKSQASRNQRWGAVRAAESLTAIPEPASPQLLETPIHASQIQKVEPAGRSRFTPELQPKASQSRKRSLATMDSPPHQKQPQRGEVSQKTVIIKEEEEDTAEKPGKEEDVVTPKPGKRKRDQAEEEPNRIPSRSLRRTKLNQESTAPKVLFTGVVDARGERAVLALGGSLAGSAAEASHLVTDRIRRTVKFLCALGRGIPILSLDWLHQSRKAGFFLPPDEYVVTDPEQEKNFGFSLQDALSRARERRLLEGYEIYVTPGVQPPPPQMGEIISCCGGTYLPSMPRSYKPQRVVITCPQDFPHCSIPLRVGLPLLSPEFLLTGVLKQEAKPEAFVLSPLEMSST
UniProt O95372, sequence (O95372 whole entry, looked up): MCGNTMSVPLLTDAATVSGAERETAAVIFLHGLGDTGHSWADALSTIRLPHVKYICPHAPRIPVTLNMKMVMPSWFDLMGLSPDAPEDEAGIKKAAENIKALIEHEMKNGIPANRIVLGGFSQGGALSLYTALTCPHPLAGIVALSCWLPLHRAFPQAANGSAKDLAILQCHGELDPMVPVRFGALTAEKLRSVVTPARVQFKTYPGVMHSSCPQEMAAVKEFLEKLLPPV

Turning to LYPLA2 (UniProt O95372), the log2 fold change was -0.063 with saracatinib; -0.039 in the assay with sotrastaurin; -0.126 with alvocidib; 0.018 with Tubastatin A; 0.007 in assay [1]; -0.09 with defactinib. Further, the log2 fold change was -0.041 with rucaparib; -0.01 in [2]; -0.031 in the assay with encorafenib; 0.087 in assay [3]; 0.188 in assay [4]; 0.014 with filanesib. For the same target, the log2 fold change was 0.002 with zotarolimus; 0.027 with idasanutlin; 0.121 with alisertib; -0.23 in assay [5]; 0.047 with gefitinib; 0.044 in assay [6]. In addition, the log2 fold change with lapatinib is -0.048; in the assay with pictilisib, -0.026.

For MDC1 (UniProt Q14676), the log2 fold change was -0.194 with saracatinib; -0.003 with sotrastaurin; 0.027 with alvocidib; 0.011 in the assay with Tubastatin A; -0.162 in [1]; -0.012 in the assay with defactinib. The log2 fold change was 0.082 with rucaparib; 0.119 in [2]; 0.075 in the assay with encorafenib; -0.067 in [3]; -0.055 in assay [4]; 0.223 with filanesib. The log2 fold change with zotarolimus was 0.005; in the assay with idasanutlin, 0.283; with alisertib it was -0.028; in assay [5], -0.01; with gefitinib, 0.032; in assay [6] it was -0.045. The log2 fold change was 0.077 in the assay with lapatinib and 0.08 with pictilisib.

As for MFF (UniProt Q9GZY8), the log2 fold change in the assay with saracatinib was 0.003; with sotrastaurin, -0.027; with alvocidib, -0.06; with Tubastatin A, 0.012; in assay [1], -0.127; with defactinib it was -0.025. Moreover, the log2 fold change with rucaparib is -0.059; in [2], -0.078; with encorafenib, 0.015; in [3], 0.092; in assay [4], 0.038; with filanesib, 0.075. Also, the log2 fold change in the assay with zotarolimus is -0.022; in the assay with idasanutlin, 0.053; in the assay with alisertib, 0.024; in assay [5], -0.141; with gefitinib it was 0.012; in assay [6], 0.128. The figures for the log2 fold change in the assay with lapatinib and with pictilisib were -0.061 and 0.103, respectively.

For the target LIAS (UniProt O43766), the log2 fold change was 0.049 in the assay with saracatinib; 0.271 (active) with sotrastaurin; 0.065 in the assay with alvocidib; -0.056 with Tubastatin A; 0.029 in assay [1]; 0.018 with defactinib. For the same target, the log2 fold change was 0.017 in the assay with rucaparib; -0.027 in assay [2]; 0 with encorafenib; 0.022 in assay [3]; -0.131 in assay [4]; -0.049 in the assay with filanesib. The log2 fold change was -0.097 with zotarolimus; -0.032 with idasanutlin; -0.041 with alisertib; 0.132 in [5]; 0.014 with gefitinib; 0.036 in assay [6]. The log2 fold change is -0.051 with lapatinib and 0.078 in the assay with pictilisib.
